Where a name gives a salt, the structure may show the parent alone.
Columns and labels:
Settings in all cases: compound concentration in added solution (µM; 5 µl added to 20 µl cells): 10; 18 h
A431 [1] = experiment: LBPA endosome anti-LBPA integrated intensity (sum per cell), Z-score; higher = more LBPA staining
Summary of the method: (§1)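 Four 20× images per well were taken of HeLa MZ or A431 cells that had been seeded at 3,500 per well in 20 µl onto 5 µl of 10 µM compound solution in duplicate 384-well imaging plates. Before imaging, cells were incubated 18 h, fixed in 4% PFA and stained with 6C4 anti-LBPA antibody, filipin, propidium iodide and CellTracker green. Values are Z-scores normalised in AcuityXpress from MetaXpress-derived per-cell integrated LBPA or filipin intensity, either whole-cell or within LBPA endosomes.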

HeLa MZ [2] = experiment: as above
Summary of the method: as §1

A431 [3] = experiment: whole-cell filipin (free cholesterol) integrated intensity, Z-score; higher = more cholesterol staining
Summary of the method: as §1

HeLa MZ [4] = experiment: as above
Summary of the method: as §1

A431 [5] = experiment: filipin (cholesterol) integrated intensity within LBPA endosomes, Z-score; higher = more cholesterol in LBPA endosomes
Summary of the method: as §1

HeLa MZ [6] = experiment: as above
Summary of the method: as §1

| Compound | LBPA endosome anti-LBPA integrated intensity (z-score) (A431 [1]) | LBPA endosome anti-LBPA integrated intensity (z-score) (HeLa MZ [2]) | whole-cell filipin (z-score) (A431 [3]) | whole-cell filipin (z-score) (HeLa MZ [4]) | filipin (z-score) (A431 [5]) | filipin (z-score) (HeLa MZ [6]) |
| --- | --- | --- | --- | --- | --- | --- |
| O=c1n(CCCN2CCN(c3cccc(Cl)c3)CC2)nc2ccccn12 [Trazodone hydrochloride] | 0.505 | 2.35 | 0.713 | 1.12 | 0.872 | 1.04 |
| COc1ccc(C2CNC(=O)C2)cc1OC1CCCC1 (centres undefined) [Rolipram] | -0.493 | -0.432 | -0.586 | -0.445 | -0.453 | -0.525 |
| C=CCSCC1Nc2cc(Cl)c(S(N)(=O)=O)cc2S(=O)(=O)N1 (centres undefined) [Althiazide] | -0.575 | -1.6 | -0.613 | -0.588 | -0.491 | -0.642 |
| COc1cc(N)c(Cl)cc1C(=O)NC1CCN(CCCOc2ccc(F)cc2)CC1OC (centres undefined) [Cisapride] | 0.467 | 0.977 | -0.114 | 0.308 | 0.0889 | 0.672 |
| CC(C)(O)c1ccccc1CC[C@@H](SCC1(CC(=O)O)CC1)c1cccc(/C=C/c2ccc3ccc(Cl)cc3n2)c1 [Montelukast] | -0.42 | 0.903 | -0.0363 | 0.0687 | -0.415 | -0.392 |
| CN1C(=O)CC(c2ccccc2)C1=O (centres undefined) [Phensuximide] | -0.488 | -0.914 | -0.489 | -0.774 | -0.376 | -0.653 |
| CN(C(=O)C(Cl)Cl)c1ccc(OC(=O)c2ccco2)cc1 [Diloxanide furoate] | -0.565 | -0.529 | -0.629 | -0.7 | -0.498 | -0.517 |
| Oc1c(Cl)cc(Cl)c(Cl)c1Cc1c(O)c(Cl)cc(Cl)c1Cl [Hexachlorophene] | -0.408 | -0.818 | -0.203 | -0.11 | -0.443 | -0.32 |
| Cc1c(-c2ccccc2)oc2c(C(=O)OCCN3CCCCC3)cccc2c1=O [Flavoxate hydrochloride] | -0.643 | -0.619 | -0.892 | -0.899 | -0.515 | -0.534 |
| CN(Cc1cc(Br)cc(Br)c1N)C1CCCCC1 [Bromhexine hydrochloride] | -0.251 | -1.52 | 0.328 | -0.199 | -0.159 | -0.552 |
| CC(=O)OCC(=O)[C@@]12OC(C)(C)O[C@@H]1C[C@H]1[C@@H]3C[C@H](F)C4=CC(=O)C=C[C@]4(C)[C@@]3(F)[C@@H](O)C[C@@]12C [Fluocinonide] | -0.115 | -0.842 | -0.144 | -0.284 | -0.311 | -0.49 |
| OCCN1CCN(CC/C=C2/c3ccccc3Sc3ccc(Cl)cc32)CC1 [Zuclopenthixol hydrochloride] | 3.18 | 1.68 | 0.421 | 0.439 | 2.79 | 2.86 |
| CN(N=O)C(=O)N[C@@H](C=O)[C@@H](O)[C@H](O)[C@H](O)CO [Streptozotocin] | -0.585 | -0.52 | -0.71 | -0.525 | -0.474 | -0.51 |
| COc1cc2nc(N(C)CCCNC(=O)C3CCCO3)nc(N)c2cc1OC (centres undefined) [Alfuzosin hydrochloride] | 1.37 | 1.11 | -0.35 | -0.351 | 0.00526 | 0.128 |
| CC(O)(P(=O)(O)O)P(=O)(O)O [Etidronic acid, disodium salt] | -0.428 | -0.376 | -0.14 | -0.368 | -0.461 | -0.4 |
| CC(C)NC[C@@H](O)COc1cccc2ccccc12 [(R)-Propranolol hydrochloride] | 0.16 | 1.45 | 0.468 | -0.0727 | 0.133 | 0.265 |
| Cc1c(C)c2c(c(C)c1O)CCC(C)(C(=O)O)O2 (centres undefined) [Trolox] | -0.472 | 0.342 | -0.624 | 0.128 | -0.552 | -0.401 |
| CC(C)(C)NC[C@@H](O)COc1cccc2c1CCCC2=O [(+) -Levobunolol hydrochloride] | -0.326 | 1.33 | -0.176 | -0.0312 | -0.353 | 0.0482 |
| CC(=O)Oc1cc(C(F)(F)F)ccc1C(=O)O [Triflusal] | -0.556 | -0.553 | -0.393 | 0.0625 | -0.513 | -0.544 |
| Clc1ccc2c(c1)C(N1CCNCC1)=Nc1ccccc1O2 [Amoxapine] | 3.32 | 0.828 | 0.789 | -0.797 | 2.56 | 1.55 |
| NCCCC(O)(P(=O)(O)O)P(=O)(O)O [Alendronate sodium] | -0.662 | -1.69 | -0.705 | -0.128 | -0.56 | -0.588 |
| O=C(O)c1cc(/N=N/c2ccc(S(=O)(=O)Nc3ccccn3)cc2)ccc1O [Sulfasalazine] | -0.338 | 0.849 | 0.0767 | 1.46 | -0.515 | -0.277 |
| NC(=O)c1cnccn1 [Pyrazinamide] | -0.586 | -0.505 | -0.486 | -0.665 | -0.578 | -0.581 |
| CCn1nc(C(=O)O)c(=O)c2cc3c(cc21)OCO3 [Cinoxacin] | -0.298 | 0.452 | -0.393 | -0.0614 | -0.442 | -0.322 |
| CN(C(=O)CN(CCO)CC(=O)N(C)C(C)(C)Cc1ccccc1)C(C)(C)Cc1ccccc1 [Oxethazaine] | 1.71 | 0.996 | 1.26 | 0.298 | 1.53 | 2.17 |

| Compound | LBPA endosome anti-LBPA integrated intensity (z-score) (A431 [1]) | LBPA endosome anti-LBPA integrated intensity (z-score) (HeLa MZ [2]) | whole-cell filipin (z-score) (A431 [3]) | whole-cell filipin (z-score) (HeLa MZ [4]) | filipin (z-score) (A431 [5]) | filipin (z-score) (HeLa MZ [6]) |
| --- | --- | --- | --- | --- | --- | --- |
| O=C(O)COCCN1CCN(C(c2ccccc2)c2ccc(Cl)cc2)CC1 (centres undefined) [Cetirizine dihydrochloride] | -0.494 | -0.434 | -0.716 | -0.836 | -0.508 | -0.525 |
| NCCC[C@H](N)CC(=O)N[C@H]1CNC(=O)[C@H]([C@H]2C[C@H](O)NC(N)=N2)NC(=O)/C(=C/NC(N)=O)NC(=O)[C@H](CO)NC(=O)[C@H](CO)NC1=O [Viomycin sulfate] | -0.57 | -1.06 | -0.305 | -0.46 | -0.563 | -0.474 |
| CCC(=O)OCC(=O)[C@@]1(OC(=O)CC)[C@H](C)C[C@H]2[C@H]3[C@H]([C@@H](O)C[C@@]21C)[C@@]1(C)C=CC(=O)C=C1C[C@H]3Cl [Alclometasone dipropionate] | -0.24 | 0.1 | -0.316 | -0.125 | -0.325 | -0.277 |
| CCC(=O)OCC(=O)[C@@]1(OC(=O)CC)[C@@H](C)C[C@H]2[C@@H]3CCC4=CC(=O)C=C[C@]4(C)[C@@]3(Cl)[C@@H](O)C[C@@]21C [Beclomethasone dipropionate] | -0.15 | 0.711 | 0.251 | -0.00746 | -0.116 | 0.00681 |
| Cn1c(=O)c2c(ncn2CCO)n(C)c1=O [Etofylline] | -0.487 | -1.05 | -0.938 | -1.17 | -0.451 | -0.58 |
| CCOC(=O)N1CCC(=C2c3ccc(Cl)cc3CCc3cccnc32)CC1 [Loratadine] | 0.316 | 0.865 | 0.633 | 0.548 | 0.439 | 0.942 |
| O=C(OCC(O)CO)c1ccccc1Nc1ccnc2cc(Cl)ccc12 (centres undefined) [Glafenine hydrochloride] | 0.592 | 1.9 | -1 | -1.18 | -0.297 | 0.0497 |
| CC(=O)O[C@H]1C[C@@]2(C)[C@@H](C[C@@H](O)[C@H]3[C@@]4(C)CC[C@@H](O)[C@@H](C)[C@@H]4CC[C@@]32C)/C1=C(\CCC=C(C)C)C(=O)O [Fusidic acid sodium salt] | -0.322 | 0.503 | -0.581 | 0.0569 | -0.49 | -0.416 |
| CCCc1nc(C)c2c(=O)nc(-c3cc(S(=O)(=O)N4CCN(CC)CC4)ccc3OCC)[nH]n12 [Vardenafil] | -0.314 | 1.35 | 0.127 | 0.375 | -0.156 | 0.224 |
| CC(=O)[C@H]1CC[C@H]2[C@@H]3C[C@H](C)C4=CC(=O)CC[C@]4(C)[C@H]3[C@@H](O)C[C@]12C [Medrysone] | 1.76 | 1 | 0.12 | 0.163 | 0.432 | 0.0722 |
| CC(=O)[C@@]1(O)CC[C@H]2[C@@H]3C[C@H](C)C4=CC(=O)C=C[C@]4(C)[C@@]3(F)[C@@H](O)C[C@@]21C [Fluorometholone] | -0.292 | -0.618 | -0.262 | -0.2 | -0.289 | -0.522 |
| CN1CCN(CCCN2c3ccccc3Sc3ccc(C(F)(F)F)cc32)CC1 [Trifluoperazine dihydrochloride] | 1.83 | -0.0806 | -0.826 | 0.153 | 2.06 | 3.01 |
| COc1cc2nc(N3CCN(C(=O)c4ccco4)CC3)nc(N)c2cc1OC [Prazosin hydrochloride] | 2.82 | 1.41 | 1.2 | 0.626 | 0.829 | 0.146 |
| NC(=O)c1cc[n+](CC2=C(C(=O)[O-])N3C(=O)[C@@H](NC(=O)[C@@H](c4ccccc4)S(=O)(=O)O)[C@H]3SC2)cc1 [Cefsulodin sodium salt] | -0.471 | -0.634 | -0.331 | -0.0382 | -0.357 | -0.398 |
| CN1CCCN=C1/C=C/c1cccs1 [Pyrantel tartrate] | -0.533 | -0.181 | -0.934 | -1.12 | -0.565 | -0.677 |
| CN(C)CCOC(c1ccccc1)c1ccccc1 [Diphenhydramine hydrochloride] | -0.431 | -0.0117 | -0.136 | -0.63 | -0.485 | -0.0904 |
| CC(C)NCC(O)c1cc(O)cc(O)c1 (centres undefined) [Metaproterenol sulfate, orciprenaline sulfate] | -0.366 | -0.417 | -0.271 | -0.375 | -0.531 | -0.465 |
| CCCC(=O)Nc1ccc(OCC(O)CNC(C)C)c(C(C)=O)c1 (centres undefined) [Acebutolol hydrochloride] | -0.335 | -0.6 | -0.712 | -0.665 | -0.476 | -0.408 |
| CC1CCc2c(N3CCC(O)CC3)c(F)cc3c(=O)c(C(=O)O)cn1c23 (centres undefined) [Nadifloxacin] | -0.419 | -1.21 | -0.24 | -0.254 | -0.402 | -0.471 |
| CC1=C(CC(=O)O)c2cc(F)ccc2/C1=C\c1ccc([S+](C)[O-])cc1 (centres undefined) [Sulindac] | -0.696 | -1.83 | -0.98 | -1 | -0.655 | -0.701 |
| COc1ccccc1OCCNCC(O)COc1cccc2[nH]c3ccccc3c12 (centres undefined) [Carvedilol] | 4.32 | 3.72 | 2.68 | 3 | 3.9 | 5.27 |
| OCc1cc(C(O)CNCCCCCCOCCCCc2ccccc2)ccc1O (centres undefined) [Salmeterol] | 2.65 | 2.85 | 3.59 | 2.48 | 1.61 | 2.18 |
| CN1CCN(c2c(F)cc3c(=O)c(C(=O)O)cn4c3c2SCC4)CC1 [Rufloxacin] | -0.614 | -0.736 | 0.0183 | -0.289 | -0.534 | -0.17 |
| O=C(O)CCCC[C@@H]1SC[C@@H]2NC(=O)N[C@@H]21 [Biotin] | -0.478 | -0.782 | -0.69 | -0.491 | -0.471 | -0.52 |

From the supplement of paper PMC6607015
